PubChem BioAssay (Tox21)
A number with no mark means an inactive call. Results filed as inconclusive are left out. A call without a number means that no potency is given here. Active and inactive are the calls of the source. Unless noted, calls come from the whole dose curve.

Key:
[1] = Nuclear factor erythroid 2-related factor 2/antioxidant responsive element (Nrf2/ARE) small molecule agonists: qHTS cell viability counter screen in human keratinocytes (AID 1919968; active = well fitted curve in the direction sought with a large enough effect in the repeat runs; an effect the other way counts as inactive or inconclusive; note: nearly all actives have a fitted effect of over 55% in size)
Method in brief: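 Viability counter-screen: KeratinoSens reporter cells, DMSO-delivered compounds, 23 h at 37 C, CellTiter-Fluor fluorescence.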

[2] = Nuclear factor erythroid 2-related factor 2/antioxidant responsive element (Nrf2/ARE) small molecule agonists: luciferase reporter gene qHTS assay in human keratinocytes (AID 1919969); note: nearly all actives have a fitted effect of over 35% in size
[3] = target: Gonadotropin-releasing hormone receptor (Homo sapiens) (UniProt P30968); test: Human gonadotropin-releasing hormone receptor (GnRHR) small molecule agonists, calcium flux assay in GnRHR-HEK293 cells (AID 1920063); note: nearly all actives have a fitted effect of over 35% in size
Method in brief: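 Tox21-format agonist screen using human GnRHR-expressing HEK293 cells and a fluorescent calcium dye; kinetic 3-min fluorescence reading after compound addition, 15-point concentration series run in triplicate.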

[4] = target: KiSS-1 receptor (Homo sapiens) (UniProt Q969F8); test: Human kisspeptin (KISS1R) small molecule agonists, calcium flux assay in KISS1R-HEK293 cells (AID 1920064; active = well fitted curve in the direction sought with a large enough effect in the repeat runs; an effect the other way counts as inactive or inconclusive)
Method in brief: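 Intracellular calcium mobilization in KISS1R-HEK293 cells was recorded by fluorescence (Ex/Em 480/540) for 3 min following compound addition to cells pre-loaded 1 h with calcium dye.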

[5] = G protein-coupled receptor (GPCR) small molecule agonists, calcium flux assay: HEK293 wild type cell line counter screen (AID 1920065)
Method in brief: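 In this agonist-mode screen, ATP is the positive control and DMSO the vehicle. Cells grow 18 h before a 1 h dye incubation at 37 C; signal is taken at Ex/Em 480/540 over 3 min.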

[6] = p53 small molecule agonists, cell-based qHTS assay with human liver microsomes (AID 1963577);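 note: p53 response element beta-lactamase reporter cells with liver microsomes plus NADPH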
Method in brief: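 Reporter activation was measured by LiveBLAzer fluorescence intensity in p53RE-bla cells, which had been exposed to compounds for 16 h at 37 C alongside 0.5 mg/mL human liver microsomes and 0.5 mg/mL NADPH (final concentrations).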

[7] = p53 small molecule agonists, cell-based qHTS assay with rat liver microsomes (AID 1963578)
Method in brief: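 Compound in DMSO added to p53RE-bla cells 5 h post-plating; rat microsomes/NADPH 0.5 mg/mL final; 16 h, 37 C; LiveBLAzer 2 h RT.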

[8] = p53 small molecule agonists, cell-based qHTS assay with human liver microsomes: qHTS cell viability counter screen (AID 1963579); note: nearly all actives have a fitted effect of over 45% in size; note: potency is the fitted concentration of half-maximal effect
Method in brief: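 HLM-supplemented (0.5 mg/mL final) and NADPH-supplemented (0.5 mg/mL final) p53RE-bla cultures, 4,000 cells per well, were dosed with compounds in DMSO for 16 h at 37 C; luminescent ATP detection (CellTiter-Glo, 30 min, room temperature) quantified surviving cells.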

[9] = p53 small molecule agonists, cell-based qHTS assay with rat liver microsomes: qHTS cell viability counter screen (AID 1963580); note: nearly all actives have a fitted effect of over 45% in size
Method in brief: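 p53RE-bla HCT-116 cells were exposed 16 h at 37 C to compounds with rat liver microsomes (0.5 mg/mL) and NADPH (0.5 mg/mL). Viability was measured in the same wells as ATP content by CellTiter-Glo luminescence.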

[10] = p53 small molecule agonists, cell-based qHTS assay: qHTS cell viability counter screen (AID 1963581); note: nearly all actives have a fitted effect of over 45% in size
Method in brief: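 Compounds are pinned onto HCT-116 p53RE-bla cells and left 16 h at 37 C. Following the reporter FRET read, ATP is quantified by CellTiter-Glo luminescence after 30 min at room temperature.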

[11] = target: 5-hydroxytryptamine receptor 2A (Homo sapiens) (UniProt P28223); test: 5-hydroxytryptamine receptor 2A (HTR2A) small molecule agonists, cell-based qHTS assay (AID 1963587); note: nearly all actives have a fitted effect of over 30% in size; note: potency is the fitted concentration of half-maximal effect
Method in brief: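 CHO cells stably expressing human HTR2A, plated 18 h, loaded with calcium dye 1 h at 37 C. Agonist mode: compounds added and intracellular calcium fluorescence recorded kinetically for 2 min at 1 sec intervals.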

[12] = target: Muscarinic acetylcholine receptor M1 (Homo sapiens) (UniProt P11229); test: Cholinergic receptor muscarinic 1 (CHRM1) small molecule antagonists, cell-based qHTS assay (AID 1963588); note: nearly all actives have a fitted effect of over 40% in size
Method in brief: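 CHRM1-CHO calcium-flux assay, antagonist mode. Cells were seeded 18 h, dye-loaded 1 h at 37 C and given compound for 5 min at RT, then acetylcholine was added at 50nM. FDSS fluorescence was read 3 min; 15 concentrations, three runs.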

[13] = target: Muscarinic acetylcholine receptor M1 (Homo sapiens) (UniProt P11229); test: Cholinergic receptor muscarinic 1 (CHRM1) small molecule agonists, cell-based qHTS assay (AID 1963589); note: nearly all actives have a fitted effect of over 35% in size
Method in brief: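 Stable CHRM1-CHO cells (human receptor) were incubated 18 h, dye-loaded for 1 h at 37 C and exposed to test compounds for agonist activity, with calcium-dependent fluorescence followed kinetically.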

[14] = cAMP Responsive Elements (CRE) small molecule agonists, cell-based qHTS assay (AID 1963590)
Method in brief: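 FRET-based beta-lactamase readout (LiveBLAzer B/G, 2 h RT) quantified CRE activation in HEK 293T CRE-bla cells after 3 h treatment with DMSO-dissolved compounds.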

[15] = cAMP Responsive Elements (CRE) small molecule antagonists, cell-based qHTS assay (AID 1963591; active = well fitted inhibition curve with a large enough effect in the signal ratio in the repeat runs, not every such curve was filed as active; the % refers to the signal ratio)
Method in brief: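 qHTS in CRE-bla HEK 293T cells: compound in DMSO, then 0.25 uM NKH477 (final), 3 h at 37 °C/5% CO2; beta-lactamase FRET read-out after 2 h substrate incubation.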

[16] = target: Beta-2 adrenergic receptor (Homo sapiens) (UniProt P07550); test: Adrenergic beta2 receptor (ADRB2) small molecule antagonists, cell-based qHTS assay (AID 1963592); note: nearly all actives have a fitted effect of over 50% in size; note: potency is the fitted concentration of half-maximal effect; for activity change, negative = inhibition: series mostly up to about 92 µM
Method in brief: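 Cells (CHO, stable ADRB2 overexpression) incubated 18-20hr at 37C; compounds added from DMSO; agonist mix (1nM isoproterenol, 100uM IBMX, 25uM Ro-20-1724) added; 0.5hr RT; d2-cAMP and anti-cAMP-cryptate added; 1hr RT; 665/615 nm read.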

[17] = target: Beta-2 adrenergic receptor (Homo sapiens) (UniProt P07550); test: Adrenergic beta2 receptor (ADRB2) small molecule agonists, cell-based qHTS assay (AID 1963593);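 note: CHO cells stably overexpressing human ADRB2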
Method in brief: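 CHO cells stably over-expressing ADRB2 were plated overnight at 37C, then dosed with compounds plus a stimulation mix containing 100uM IBMX and 25uM Ro-20-1724 for 0.5hr at room temperature. cAMP was measured by HTRF competition, 1hr.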

[18] = target: D(2) dopamine receptor (Homo sapiens) (UniProt P14416); test: Dopamine D2 receptor (DRD2) small molecule agonists, cell-based qHTS assay (AID 1963594); note: nearly all actives have a fitted effect of over 35% in size
Method in brief: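 HEK293 cells stably expressing human DRD2, pre-treated with PDE inhibitor Ro20-1724 (0.1 mM final) and compound 10 min at room temperature, then stimulated with NKH477 (200nM […]) for 30 min. cAMP read by HTRF (665/620 nm).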

[19] = target: D(2) dopamine receptor (Homo sapiens) (UniProt P14416); test: Dopamine D2 receptor (DRD2) small molecule antagonists, cell-based qHTS assay (AID 1963595; active = well fitted inhibition curve with a large enough effect in the signal ratio in the repeat runs, with a control signal flat; the % refers to the signal ratio)
Method in brief: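 HTRF cAMP read-out at 665 and 620 nm emission (340 nm excitation). Antagonist mode: compounds were tested against 12 nM quinpirole in DRD2-HEK293 cells, with 200 nM NKH477 raising cAMP and 0.1 mM Ro20-1724 blocking its breakdown.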

5-hydroxytryptamine receptor 2A (Homo sapiens), sequence (P28223 whole entry, looked up): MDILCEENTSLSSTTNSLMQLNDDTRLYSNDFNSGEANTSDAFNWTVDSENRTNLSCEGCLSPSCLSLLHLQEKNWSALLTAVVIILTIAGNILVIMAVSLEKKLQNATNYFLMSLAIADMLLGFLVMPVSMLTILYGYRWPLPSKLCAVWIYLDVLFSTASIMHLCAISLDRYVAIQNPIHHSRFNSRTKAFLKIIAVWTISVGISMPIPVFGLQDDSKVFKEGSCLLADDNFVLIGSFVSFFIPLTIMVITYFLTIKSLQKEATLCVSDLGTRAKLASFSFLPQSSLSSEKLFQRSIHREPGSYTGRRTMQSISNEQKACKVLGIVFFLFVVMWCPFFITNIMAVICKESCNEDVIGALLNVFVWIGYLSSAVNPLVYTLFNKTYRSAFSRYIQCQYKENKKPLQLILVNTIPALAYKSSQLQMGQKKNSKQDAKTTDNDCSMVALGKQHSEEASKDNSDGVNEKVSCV
Gonadotropin-releasing hormone receptor (Homo sapiens), sequence (P30968 whole entry, looked up): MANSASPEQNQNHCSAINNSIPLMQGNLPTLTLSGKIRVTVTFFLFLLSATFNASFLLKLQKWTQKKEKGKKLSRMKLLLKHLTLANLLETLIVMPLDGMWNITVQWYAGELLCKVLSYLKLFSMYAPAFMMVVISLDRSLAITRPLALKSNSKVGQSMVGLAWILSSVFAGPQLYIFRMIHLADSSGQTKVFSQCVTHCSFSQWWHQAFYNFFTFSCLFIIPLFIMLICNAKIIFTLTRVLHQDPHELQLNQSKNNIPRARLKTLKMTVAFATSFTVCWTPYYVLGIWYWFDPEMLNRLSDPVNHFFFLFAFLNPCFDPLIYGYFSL
Muscarinic acetylcholine receptor M1 (Homo sapiens), sequence (P11229 whole entry, looked up): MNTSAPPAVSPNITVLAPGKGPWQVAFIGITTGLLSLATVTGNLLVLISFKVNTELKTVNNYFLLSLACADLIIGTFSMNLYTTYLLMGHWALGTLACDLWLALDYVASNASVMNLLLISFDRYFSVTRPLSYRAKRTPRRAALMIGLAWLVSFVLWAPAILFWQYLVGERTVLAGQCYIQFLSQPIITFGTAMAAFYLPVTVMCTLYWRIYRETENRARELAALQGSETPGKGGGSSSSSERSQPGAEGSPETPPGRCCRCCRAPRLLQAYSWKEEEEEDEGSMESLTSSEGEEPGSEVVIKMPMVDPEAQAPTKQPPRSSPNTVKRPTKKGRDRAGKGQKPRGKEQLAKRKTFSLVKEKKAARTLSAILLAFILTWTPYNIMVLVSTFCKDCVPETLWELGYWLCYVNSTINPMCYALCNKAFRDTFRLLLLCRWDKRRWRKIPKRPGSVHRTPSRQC
KiSS-1 receptor (Homo sapiens), sequence (Q969F8 whole entry, looked up): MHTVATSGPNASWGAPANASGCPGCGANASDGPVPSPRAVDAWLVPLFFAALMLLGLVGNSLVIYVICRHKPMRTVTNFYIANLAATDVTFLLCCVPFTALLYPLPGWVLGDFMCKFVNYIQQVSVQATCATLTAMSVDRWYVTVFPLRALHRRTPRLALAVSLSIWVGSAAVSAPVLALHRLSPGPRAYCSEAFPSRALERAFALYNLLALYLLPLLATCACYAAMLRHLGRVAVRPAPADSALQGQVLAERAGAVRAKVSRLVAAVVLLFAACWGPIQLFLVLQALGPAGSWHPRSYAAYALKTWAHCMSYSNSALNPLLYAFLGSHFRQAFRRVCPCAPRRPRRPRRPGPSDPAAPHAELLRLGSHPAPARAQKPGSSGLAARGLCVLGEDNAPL
D(2) dopamine receptor (Homo sapiens), sequence (P14416 whole entry, looked up): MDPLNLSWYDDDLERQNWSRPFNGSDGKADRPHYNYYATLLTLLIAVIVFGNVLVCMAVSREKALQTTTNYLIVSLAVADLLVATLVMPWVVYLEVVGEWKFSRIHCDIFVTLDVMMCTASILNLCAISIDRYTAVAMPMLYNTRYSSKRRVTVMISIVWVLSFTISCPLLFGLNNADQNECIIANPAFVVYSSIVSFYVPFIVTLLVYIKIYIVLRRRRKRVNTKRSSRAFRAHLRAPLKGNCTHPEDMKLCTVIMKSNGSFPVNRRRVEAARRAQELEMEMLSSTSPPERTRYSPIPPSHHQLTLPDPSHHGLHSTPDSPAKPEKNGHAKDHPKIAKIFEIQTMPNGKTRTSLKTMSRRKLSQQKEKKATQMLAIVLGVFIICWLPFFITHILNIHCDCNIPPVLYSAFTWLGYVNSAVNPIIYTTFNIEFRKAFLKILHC
Beta-2 adrenergic receptor (Homo sapiens), sequence (P07550 whole entry, looked up): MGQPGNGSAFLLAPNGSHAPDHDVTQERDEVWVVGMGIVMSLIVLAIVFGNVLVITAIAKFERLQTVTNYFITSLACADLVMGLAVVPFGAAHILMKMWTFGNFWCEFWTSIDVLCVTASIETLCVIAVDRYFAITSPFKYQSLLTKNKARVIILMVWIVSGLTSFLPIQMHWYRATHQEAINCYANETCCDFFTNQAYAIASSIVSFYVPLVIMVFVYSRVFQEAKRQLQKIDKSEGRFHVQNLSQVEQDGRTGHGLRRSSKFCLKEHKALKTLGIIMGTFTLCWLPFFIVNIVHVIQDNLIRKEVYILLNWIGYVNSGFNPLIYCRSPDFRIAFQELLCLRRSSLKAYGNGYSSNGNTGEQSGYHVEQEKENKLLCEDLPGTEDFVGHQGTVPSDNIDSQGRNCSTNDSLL

CCCCCCCCCCCCCCCCCCN(C)C
Potency [1]: inactive
Potency [2]: inactive
Potency [3]: inactive
outcome [4]: inactive
outcome [5]: inactive
Potency [6]: inactive
Potency [7]: inactive
Potency [8]: inactive
Potency [9]: inactive
Potency [10]: inactive
Potency [11]: inactive
Potency [12]: inactive
Potency [13]: inactive
Potency [14]: inactive
Potency [15]: inactive
Potency [16]: inactive
Potency [17]: inactive
Potency [18]: inactive
Potency [19]: inactive

COc1ccc(C(=O)Nc2ccccc2)cc1[N+](=O)[O-]
Potency [1]: inactive
Potency [2]: inactive
Potency [3]: inactive
outcome [4]: inactive
outcome [5]: inactive
Potency [6]: inactive
Potency [7]: inactive
Potency [8]: inactive
Potency [9]: inactive
Potency [10]: inactive
Potency [11]: inactive
Potency [12]: inactive
Potency [13]: inactive
Potency [16]: inactive
Potency [18]: inactive
Potency [19]: inactive

COc1cc2nc(N3CCN(C(=O)c4ccco4)CC3)nc(N)c2cc1OC
activity change, negative = cytotoxicity [1]: -15.2% [at 19 µM]
activity, positive = activation [2]: -0.0377% [at 19 µM]
activity change [3]: -0.192% [at 11.8 µM, active compounds read high]
activation [4]: 1.31% [at 15.8 µM]
activation [5]: 0.594% [at 11.8 µM]
activation [6]: -0.142% [at 13.5 µM]
activation [7]: 0.86% [at 13.6 µM]
Potency [8]: 0.972 µM (active)
activity change, negative = cytotoxicity [9]: 0.442% [at 13.5 µM]
activity change, negative = cytotoxicity [10]: 24.1% [at 13.5 µM]
activation [14]: -0.578% [at 19 µM]
Potency [16]: 14.6 µM (active)
activation [18]: 10.2% [at 19 µM]
activity change, negative = inhibition [19]: 1.94% [at 18.9 µM]

NC1[C@H]2CN(c3nc4c(cc3F)c(=O)c(C(=O)O)cn4-c3ccc(F)cc3F)C[C@@H]12 (some centres undefined)
Potency [1]: inactive
Potency [2]: inactive
Potency [3]: inactive
outcome [4]: inactive
outcome [5]: inactive
Potency [6]: inactive
Potency [7]: inactive
Potency [8]: inactive
Potency [9]: inactive
Potency [10]: inactive
Potency [16]: inactive
Potency [18]: inactive
Potency [19]: inactive

CCCC[P+](C)(CCCC)CCCC
Potency [1]: inactive
Potency [2]: inactive
Potency [3]: inactive
outcome [4]: inactive
outcome [5]: inactive
Potency [6]: inactive
Potency [7]: inactive
Potency [8]: inactive
Potency [9]: inactive
Potency [10]: inactive
Potency [11]: inactive
Potency [12]: inactive
Potency [13]: inactive
Potency [16]: inactive
Potency [17]: inactive
Potency [18]: inactive
Potency [19]: inactive

Oc1ccc2c(c1)CCC2
Potency [1]: inactive
Potency [2]: inactive
Potency [3]: inactive
outcome [4]: inactive
outcome [5]: inactive
Potency [6]: inactive
Potency [7]: inactive
Potency [8]: inactive
Potency [9]: inactive
Potency [10]: inactive
Potency [11]: inactive
Potency [12]: inactive
Potency [13]: inactive
Potency [14]: inactive
Potency [15]: inactive
Potency [16]: inactive
Potency [18]: inactive
Potency [19]: inactive

COc1c(C)c2c(c(O)c1C/C=C(\C)CCC(=O)OCCN1CCOCC1)C(=O)OC2
Potency [1]: inactive
Potency [2]: inactive
Potency [3]: inactive
outcome [4]: inactive
outcome [5]: inactive
Potency [6]: inactive
Potency [7]: inactive
Potency [8]: inactive
Potency [9]: inactive
Potency [10]: inactive
Potency [16]: inactive
Potency [19]: inactive

CN(C)CCc1c[nH]c2ccc(CS(=O)(=O)N3CCCC3)cc12
Potency [1]: inactive
Potency [2]: inactive
Potency [3]: inactive
outcome [4]: inactive
outcome [5]: inactive
Potency [6]: inactive
Potency [7]: inactive
Potency [8]: inactive
Potency [9]: inactive
Potency [10]: inactive
Potency [11]: 10.7 µM (active)
Potency [14]: inactive
Potency [16]: inactive
Potency [17]: inactive
Potency [19]: inactive
